What all share (assay): DAPPL (digital affinity profiling via proximity ligation, sequencing); 10 mM Tris-HCl pH 7.5, 50 mM NaCl, 1 mM DTT, 4% glycerol, room temperature, 30 min; GST-TFs on glutathione beads, 16-mer random dsDNA library, 0.1% formaldehyde crosslink after washing; high values mean tight binding
For one experiment, the target named is T1, FLI1 (Homo sapiens, UniProt Q01543 1-452).
T1 sequence: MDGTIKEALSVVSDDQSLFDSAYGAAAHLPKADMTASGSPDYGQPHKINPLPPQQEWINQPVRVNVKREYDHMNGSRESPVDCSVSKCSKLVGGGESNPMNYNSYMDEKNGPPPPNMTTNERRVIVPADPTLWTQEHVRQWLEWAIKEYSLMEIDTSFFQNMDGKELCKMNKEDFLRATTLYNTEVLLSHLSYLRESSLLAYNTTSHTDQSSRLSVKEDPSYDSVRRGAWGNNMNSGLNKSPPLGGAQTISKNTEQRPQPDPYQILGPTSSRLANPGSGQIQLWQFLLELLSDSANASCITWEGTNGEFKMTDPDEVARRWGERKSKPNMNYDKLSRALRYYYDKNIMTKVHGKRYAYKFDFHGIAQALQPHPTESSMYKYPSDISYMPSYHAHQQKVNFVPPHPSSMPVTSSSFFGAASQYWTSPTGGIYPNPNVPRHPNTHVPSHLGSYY
Conditions: protein: recombinant; tags: N-terminal GST; dsDNA, one strand shown. In a few lines:
(§1)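 The binding signal reported is, for every hexamer, its read frequency for a factor over its read frequency for the tag-only sample. Reads came from pools of yeast-expressed, GST-fused human transcription factors on glutathione beads, barcoded with DNA and mixed with that sample, which were incubated with 200 nmole of a random double-stranded 16-mer DNA library in Tris/NaCl/DTT/glycerol buffer at room temperature for 30 min. After washing, the pools were crosslinked with 0.1% formaldehyde, proximity-ligated with BsaI/T4 ligase for 1 h at 37 °C, PCR-amplified and sequenced on an Illumina NextSeq500.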

In another experiment the target is T2, ELK1 (Homo sapiens, UniProt P19419 1-428).
T2 sequence: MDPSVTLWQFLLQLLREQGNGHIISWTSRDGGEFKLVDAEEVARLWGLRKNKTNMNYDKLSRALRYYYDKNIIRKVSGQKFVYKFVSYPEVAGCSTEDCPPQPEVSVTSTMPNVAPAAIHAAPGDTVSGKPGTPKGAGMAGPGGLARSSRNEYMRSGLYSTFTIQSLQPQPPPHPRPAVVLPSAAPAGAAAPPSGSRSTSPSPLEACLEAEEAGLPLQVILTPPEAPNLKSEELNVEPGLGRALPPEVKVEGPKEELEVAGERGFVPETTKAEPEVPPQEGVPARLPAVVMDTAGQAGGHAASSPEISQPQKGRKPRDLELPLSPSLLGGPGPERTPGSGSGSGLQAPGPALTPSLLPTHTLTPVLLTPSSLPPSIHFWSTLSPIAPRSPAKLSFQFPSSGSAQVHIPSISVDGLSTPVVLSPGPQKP
To be noted: protein: recombinant; tags: N-terminal GST; dsDNA, one strand shown. In a few lines:
as §1

A further experiment has as its target T3, GABPA (Homo sapiens, UniProt Q06546 1-454).
T3 sequence: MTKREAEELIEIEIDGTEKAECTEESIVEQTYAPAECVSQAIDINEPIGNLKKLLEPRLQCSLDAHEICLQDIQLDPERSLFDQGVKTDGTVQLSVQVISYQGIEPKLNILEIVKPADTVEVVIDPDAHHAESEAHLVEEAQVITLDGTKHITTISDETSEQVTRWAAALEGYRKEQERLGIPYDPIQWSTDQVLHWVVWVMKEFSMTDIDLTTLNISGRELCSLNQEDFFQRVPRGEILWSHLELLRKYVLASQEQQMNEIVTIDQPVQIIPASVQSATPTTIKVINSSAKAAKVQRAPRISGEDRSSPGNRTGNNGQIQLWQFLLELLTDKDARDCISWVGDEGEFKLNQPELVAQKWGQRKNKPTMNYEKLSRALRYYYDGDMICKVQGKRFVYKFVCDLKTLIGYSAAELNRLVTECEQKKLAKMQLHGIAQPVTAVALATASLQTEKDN
Conditions: protein: recombinant; tags: N-terminal GST; dsDNA, one strand shown. In a few lines:
as §1

In a further experiment the target is T4, ERG (Homo sapiens, UniProt P11308 1-479).
T4 sequence: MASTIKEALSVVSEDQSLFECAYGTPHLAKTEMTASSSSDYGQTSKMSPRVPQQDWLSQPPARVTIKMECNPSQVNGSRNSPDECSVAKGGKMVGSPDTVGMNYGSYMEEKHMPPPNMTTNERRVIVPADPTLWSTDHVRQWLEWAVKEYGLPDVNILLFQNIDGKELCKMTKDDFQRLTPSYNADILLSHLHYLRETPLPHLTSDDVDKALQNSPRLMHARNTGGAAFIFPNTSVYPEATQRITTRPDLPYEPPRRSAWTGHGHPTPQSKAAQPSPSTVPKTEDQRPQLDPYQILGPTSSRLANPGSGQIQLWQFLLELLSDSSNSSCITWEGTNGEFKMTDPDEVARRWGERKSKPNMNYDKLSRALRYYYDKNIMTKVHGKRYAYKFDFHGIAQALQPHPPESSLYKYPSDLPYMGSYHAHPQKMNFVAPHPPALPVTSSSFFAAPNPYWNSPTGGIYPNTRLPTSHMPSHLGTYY
Conditions: protein: recombinant; tags: N-terminal GST; dsDNA, one strand shown. In a few lines:
as §1

The target in the next experiment is ELF1 (Homo sapiens, UniProt P32519 1-619). To be noted: protein: recombinant; tags: N-terminal GST; dsDNA, one strand shown. The method, boiled down:
as §1

The target of another experiment is T5, EHF (Homo sapiens, UniProt Q9NZC4 1-300).
T5 sequence: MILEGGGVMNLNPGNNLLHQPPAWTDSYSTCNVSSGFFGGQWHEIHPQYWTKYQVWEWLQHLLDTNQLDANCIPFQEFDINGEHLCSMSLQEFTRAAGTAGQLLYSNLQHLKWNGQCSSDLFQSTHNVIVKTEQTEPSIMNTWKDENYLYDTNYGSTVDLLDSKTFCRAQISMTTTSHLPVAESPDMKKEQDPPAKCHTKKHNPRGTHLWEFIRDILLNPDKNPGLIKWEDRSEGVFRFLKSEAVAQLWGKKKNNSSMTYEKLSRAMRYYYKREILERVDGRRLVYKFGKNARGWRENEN
Conditions: protein: recombinant; tags: N-terminal GST; dsDNA, one strand shown. In a few lines: as §1

The target in another experiment is SPI1 (Homo sapiens, UniProt P17947 1-270). Conditions: protein: recombinant; tags: N-terminal GST; dsDNA, one strand shown. In a few lines: as §1
The target in a further experiment is SPIB (Homo sapiens, UniProt Q01892 1-262). To be noted: protein: recombinant; tags: N-terminal GST; dsDNA, one strand shown. In a few lines:
as §1

In the next experiment the target is T6, ELK3 (Homo sapiens, UniProt P41970 1-407).
T6 sequence: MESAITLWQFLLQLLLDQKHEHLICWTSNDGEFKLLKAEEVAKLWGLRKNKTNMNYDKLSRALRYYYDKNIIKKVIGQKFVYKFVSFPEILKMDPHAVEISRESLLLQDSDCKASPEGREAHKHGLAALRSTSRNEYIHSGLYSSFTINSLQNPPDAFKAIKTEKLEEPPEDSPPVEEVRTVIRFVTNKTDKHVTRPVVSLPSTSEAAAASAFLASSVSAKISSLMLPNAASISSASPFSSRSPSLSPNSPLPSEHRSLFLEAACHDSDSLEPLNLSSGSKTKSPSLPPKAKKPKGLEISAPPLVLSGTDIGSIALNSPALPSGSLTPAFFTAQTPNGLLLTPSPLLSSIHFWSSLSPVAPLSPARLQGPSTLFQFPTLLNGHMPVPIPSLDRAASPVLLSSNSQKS
Conditions: protein: recombinant; tags: N-terminal GST; dsDNA, one strand shown. In a few lines: as §1

In another experiment the target is T7, FEV (Homo sapiens, UniProt Q99581 1-238).
T7 sequence: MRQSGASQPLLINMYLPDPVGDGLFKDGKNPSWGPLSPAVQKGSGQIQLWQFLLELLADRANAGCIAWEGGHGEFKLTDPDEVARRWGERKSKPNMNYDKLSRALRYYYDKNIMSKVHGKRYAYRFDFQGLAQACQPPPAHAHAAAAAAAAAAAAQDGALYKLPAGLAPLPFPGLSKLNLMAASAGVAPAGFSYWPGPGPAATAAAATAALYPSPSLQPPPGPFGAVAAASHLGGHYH
Conditions: protein: recombinant; tags: N-terminal GST; dsDNA, one strand shown. In a few lines: as §1

For another experiment, the target named is ETV5 (Homo sapiens, UniProt P41161 1-510). To be noted: protein: recombinant; tags: N-terminal GST; dsDNA, one strand shown. The method, boiled down:
as §1

In a further experiment the target is HSF1 (Homo sapiens, UniProt Q00613 1-529). To be noted: protein: recombinant; tags: N-terminal GST; chain copies: 3; dsDNA, one strand shown. The method, boiled down:
as §1

The target of another experiment is T8, SPIC (Homo sapiens, UniProt Q8N5J4 1-248).
T8 sequence: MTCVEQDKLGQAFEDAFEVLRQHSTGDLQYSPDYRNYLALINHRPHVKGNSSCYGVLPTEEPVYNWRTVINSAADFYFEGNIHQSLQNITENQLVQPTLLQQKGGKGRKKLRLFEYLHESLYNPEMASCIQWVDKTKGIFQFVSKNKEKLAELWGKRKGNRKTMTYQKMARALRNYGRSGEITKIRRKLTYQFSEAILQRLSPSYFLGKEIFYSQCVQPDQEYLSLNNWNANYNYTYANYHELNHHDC
Conditions: protein: recombinant; tags: N-terminal GST; dsDNA, one strand shown. The method, boiled down: as §1

Another experiment has as its target ELF4 (Homo sapiens, UniProt Q99607 1-663). To be noted: protein: recombinant; tags: N-terminal GST; dsDNA, one strand shown. In a few lines:
as §1

A further experiment concerns the target T9, ELK4 (Homo sapiens, UniProt P28324-2 1-405).
T9 sequence: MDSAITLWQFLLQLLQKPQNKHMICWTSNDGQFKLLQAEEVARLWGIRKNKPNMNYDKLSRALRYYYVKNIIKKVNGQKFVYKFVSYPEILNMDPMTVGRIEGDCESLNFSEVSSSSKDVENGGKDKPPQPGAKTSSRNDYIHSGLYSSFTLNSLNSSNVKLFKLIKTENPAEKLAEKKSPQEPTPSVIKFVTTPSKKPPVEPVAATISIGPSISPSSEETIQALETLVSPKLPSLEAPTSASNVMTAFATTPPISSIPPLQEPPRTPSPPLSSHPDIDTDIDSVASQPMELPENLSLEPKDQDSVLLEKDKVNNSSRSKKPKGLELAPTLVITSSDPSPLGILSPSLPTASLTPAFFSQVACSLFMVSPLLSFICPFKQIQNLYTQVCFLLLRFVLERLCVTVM
Conditions: protein: recombinant; tags: N-terminal GST; dsDNA, one strand shown. The method, boiled down: as §1

In another experiment the target is T10, ETV2 (Homo sapiens, UniProt O00321 1-342).
T10 sequence: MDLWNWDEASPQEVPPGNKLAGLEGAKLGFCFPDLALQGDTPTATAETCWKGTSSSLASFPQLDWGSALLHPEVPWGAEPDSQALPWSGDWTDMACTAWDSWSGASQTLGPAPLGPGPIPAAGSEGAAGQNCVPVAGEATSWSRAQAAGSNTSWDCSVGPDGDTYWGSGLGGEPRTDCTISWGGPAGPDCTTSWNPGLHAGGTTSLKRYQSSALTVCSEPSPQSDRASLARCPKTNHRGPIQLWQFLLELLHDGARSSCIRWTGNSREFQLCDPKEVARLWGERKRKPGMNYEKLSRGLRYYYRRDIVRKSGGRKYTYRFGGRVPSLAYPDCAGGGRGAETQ
Conditions: protein: recombinant; tags: N-terminal GST; dsDNA, one strand shown. In a few lines:
as §1

In the next experiment the target is T11, ELF3 (Homo sapiens, UniProt P78545 1-371).
T11 sequence: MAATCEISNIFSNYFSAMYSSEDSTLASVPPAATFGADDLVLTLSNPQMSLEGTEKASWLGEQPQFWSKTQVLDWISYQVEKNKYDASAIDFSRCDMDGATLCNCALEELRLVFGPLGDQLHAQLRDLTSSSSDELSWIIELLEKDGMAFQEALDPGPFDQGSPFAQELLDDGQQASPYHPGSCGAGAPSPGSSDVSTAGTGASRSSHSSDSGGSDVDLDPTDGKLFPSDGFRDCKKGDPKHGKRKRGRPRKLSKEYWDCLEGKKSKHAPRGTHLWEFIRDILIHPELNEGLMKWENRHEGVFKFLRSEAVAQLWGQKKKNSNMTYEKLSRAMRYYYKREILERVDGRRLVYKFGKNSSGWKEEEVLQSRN
Conditions: protein: recombinant; tags: N-terminal GST; dsDNA, one strand shown. In a few lines: as §1

A further experiment has as its target CRX (Homo sapiens, UniProt O43186 1-299). To be noted: protein: recombinant; tags: N-terminal GST; dsDNA, one strand shown. In a few lines: as §1
A further experiment deals with ETV1 (Homo sapiens, UniProt P50549 1-477). To be noted: protein: recombinant; tags: N-terminal GST; dsDNA, one strand shown. The method, boiled down: as §1
Chain of ETV1 (P50549 whole entry): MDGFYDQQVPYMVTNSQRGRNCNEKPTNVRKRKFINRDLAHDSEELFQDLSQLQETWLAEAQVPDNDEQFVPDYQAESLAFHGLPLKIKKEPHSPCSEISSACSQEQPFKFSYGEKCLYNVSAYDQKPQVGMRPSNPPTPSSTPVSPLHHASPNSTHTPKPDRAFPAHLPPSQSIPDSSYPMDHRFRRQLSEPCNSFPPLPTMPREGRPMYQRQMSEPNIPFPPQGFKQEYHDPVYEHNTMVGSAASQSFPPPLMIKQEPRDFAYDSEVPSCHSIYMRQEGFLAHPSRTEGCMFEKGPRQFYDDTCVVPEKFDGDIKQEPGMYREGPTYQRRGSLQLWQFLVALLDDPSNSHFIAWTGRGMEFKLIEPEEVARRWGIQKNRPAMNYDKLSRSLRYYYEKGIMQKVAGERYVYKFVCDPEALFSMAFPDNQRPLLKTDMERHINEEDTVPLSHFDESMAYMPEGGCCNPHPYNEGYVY

Chain of ETV5 (P41161 whole entry): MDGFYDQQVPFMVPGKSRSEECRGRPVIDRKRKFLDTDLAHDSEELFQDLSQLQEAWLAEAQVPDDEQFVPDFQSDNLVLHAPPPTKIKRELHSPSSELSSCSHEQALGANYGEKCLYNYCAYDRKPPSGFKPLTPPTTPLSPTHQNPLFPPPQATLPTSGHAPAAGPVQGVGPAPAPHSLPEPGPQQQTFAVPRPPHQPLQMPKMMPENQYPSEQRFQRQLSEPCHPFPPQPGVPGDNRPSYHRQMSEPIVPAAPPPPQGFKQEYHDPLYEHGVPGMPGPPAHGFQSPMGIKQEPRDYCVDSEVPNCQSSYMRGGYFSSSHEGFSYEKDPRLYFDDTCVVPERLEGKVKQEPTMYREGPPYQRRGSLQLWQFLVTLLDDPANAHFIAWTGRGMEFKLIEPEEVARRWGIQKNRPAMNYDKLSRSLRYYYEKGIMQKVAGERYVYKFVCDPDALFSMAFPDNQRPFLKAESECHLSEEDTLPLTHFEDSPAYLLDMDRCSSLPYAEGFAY
Chain of SPIB (Q01892 whole entry): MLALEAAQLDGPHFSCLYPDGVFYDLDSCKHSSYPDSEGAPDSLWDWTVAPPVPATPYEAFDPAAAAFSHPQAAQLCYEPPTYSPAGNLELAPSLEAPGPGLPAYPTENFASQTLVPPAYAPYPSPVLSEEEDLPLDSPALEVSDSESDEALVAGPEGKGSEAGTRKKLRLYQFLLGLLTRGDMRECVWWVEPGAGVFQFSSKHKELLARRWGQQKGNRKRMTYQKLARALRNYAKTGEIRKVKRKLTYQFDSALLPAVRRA
Chain of CRX (O43186 whole entry): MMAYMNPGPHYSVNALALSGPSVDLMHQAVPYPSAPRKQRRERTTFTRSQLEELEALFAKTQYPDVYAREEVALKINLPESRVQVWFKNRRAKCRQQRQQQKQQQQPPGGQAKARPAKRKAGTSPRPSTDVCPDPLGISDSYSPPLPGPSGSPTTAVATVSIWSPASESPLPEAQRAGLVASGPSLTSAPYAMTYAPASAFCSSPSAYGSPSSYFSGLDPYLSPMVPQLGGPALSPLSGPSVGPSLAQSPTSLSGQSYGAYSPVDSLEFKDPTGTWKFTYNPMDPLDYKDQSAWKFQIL
Chain of ELF4 (Q99607 whole entry): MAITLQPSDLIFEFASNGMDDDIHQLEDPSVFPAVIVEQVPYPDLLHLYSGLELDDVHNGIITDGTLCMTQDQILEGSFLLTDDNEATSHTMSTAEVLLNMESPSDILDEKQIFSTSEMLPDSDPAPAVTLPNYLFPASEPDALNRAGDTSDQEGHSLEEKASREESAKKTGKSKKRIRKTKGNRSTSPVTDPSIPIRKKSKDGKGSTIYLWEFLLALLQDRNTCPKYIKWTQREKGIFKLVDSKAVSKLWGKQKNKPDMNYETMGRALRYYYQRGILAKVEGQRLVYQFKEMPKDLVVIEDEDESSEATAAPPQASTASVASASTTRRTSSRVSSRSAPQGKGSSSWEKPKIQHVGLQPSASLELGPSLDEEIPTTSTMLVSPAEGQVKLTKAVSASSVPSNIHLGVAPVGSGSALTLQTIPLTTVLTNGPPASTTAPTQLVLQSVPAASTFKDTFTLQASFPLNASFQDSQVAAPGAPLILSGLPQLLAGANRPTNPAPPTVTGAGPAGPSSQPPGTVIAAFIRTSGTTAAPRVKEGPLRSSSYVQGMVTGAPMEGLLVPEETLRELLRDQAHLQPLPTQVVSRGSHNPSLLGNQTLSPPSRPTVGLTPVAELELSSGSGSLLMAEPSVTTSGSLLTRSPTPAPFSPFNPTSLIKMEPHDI
Chain of ELF1 (P32519 whole entry): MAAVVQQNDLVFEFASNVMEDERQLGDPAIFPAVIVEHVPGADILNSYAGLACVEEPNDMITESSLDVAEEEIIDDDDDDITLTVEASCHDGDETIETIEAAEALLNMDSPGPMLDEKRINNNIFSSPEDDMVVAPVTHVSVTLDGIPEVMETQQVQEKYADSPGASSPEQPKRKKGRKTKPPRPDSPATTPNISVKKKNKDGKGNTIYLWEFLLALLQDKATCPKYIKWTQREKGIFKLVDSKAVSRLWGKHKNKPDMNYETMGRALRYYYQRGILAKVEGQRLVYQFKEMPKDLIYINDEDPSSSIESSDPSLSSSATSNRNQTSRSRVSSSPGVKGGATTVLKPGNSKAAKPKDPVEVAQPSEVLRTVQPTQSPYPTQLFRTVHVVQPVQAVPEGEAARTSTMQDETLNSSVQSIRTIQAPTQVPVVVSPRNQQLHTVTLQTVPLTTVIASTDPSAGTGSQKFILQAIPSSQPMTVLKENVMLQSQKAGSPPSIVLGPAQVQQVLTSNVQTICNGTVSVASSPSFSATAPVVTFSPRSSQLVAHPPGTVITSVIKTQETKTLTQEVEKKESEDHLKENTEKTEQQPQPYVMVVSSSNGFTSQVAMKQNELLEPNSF
Chain of HSF1 (Q00613 whole entry): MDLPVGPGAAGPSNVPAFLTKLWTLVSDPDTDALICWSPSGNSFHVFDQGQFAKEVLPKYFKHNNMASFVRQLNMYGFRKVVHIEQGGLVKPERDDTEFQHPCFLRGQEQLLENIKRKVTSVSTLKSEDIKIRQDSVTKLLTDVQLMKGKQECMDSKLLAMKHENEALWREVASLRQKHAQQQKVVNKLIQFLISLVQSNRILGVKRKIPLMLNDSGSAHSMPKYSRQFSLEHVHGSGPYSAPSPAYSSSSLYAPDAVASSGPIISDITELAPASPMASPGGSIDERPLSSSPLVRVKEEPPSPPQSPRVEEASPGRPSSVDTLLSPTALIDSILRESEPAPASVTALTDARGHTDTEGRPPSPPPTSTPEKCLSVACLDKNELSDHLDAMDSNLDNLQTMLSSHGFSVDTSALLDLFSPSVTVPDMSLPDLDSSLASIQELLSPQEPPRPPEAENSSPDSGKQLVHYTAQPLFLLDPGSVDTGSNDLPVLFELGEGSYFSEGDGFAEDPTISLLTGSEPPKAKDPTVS

Take TTTGGA: the binding signal was 1.15 fold enrichment (6-mer frequency, TF over GST control) with FLI1; 1.14 fold enrichment (6-mer frequency, TF over GST control) with ELK1; 1.24 fold enrichment (6-mer frequency, TF over GST control) with GABPA; 1.11 fold enrichment (6-mer frequency, TF over GST control) in the experiment with ERG; 1.18 fold enrichment (6-mer frequency, TF over GST control) with ELF1; 1.09 fold enrichment (6-mer frequency, TF over GST control) in the experiment with EHF. In addition, the binding signal is 1.19 fold enrichment (6-mer frequency, TF over GST control) with SPI1; 1.22 fold enrichment (6-mer frequency, TF over GST control) in the experiment with SPIB; 1.14 fold enrichment (6-mer frequency, TF over GST control) with ELK3; 1.2 fold enrichment (6-mer frequency, TF over GST control) with FEV; 1.21 fold enrichment (6-mer frequency, TF over GST control) with ETV5; 1.48 fold enrichment (6-mer frequency, TF over GST control) with HSF1. Further, the binding signal with SPIC was 1.28 fold enrichment (6-mer frequency, TF over GST control); with ELF4, 1.12 fold enrichment (6-mer frequency, TF over GST control); in the experiment with ELK4, 1.14 fold enrichment (6-mer frequency, TF over GST control); with ETV2 it was 1.22 fold enrichment (6-mer frequency, TF over GST control); in the experiment with ELF3, 1.13 fold enrichment (6-mer frequency, TF over GST control); in the experiment with CRX, 1.48 fold enrichment (6-mer frequency, TF over GST control). The binding signal with ETV1 is 1.24 fold enrichment (6-mer frequency, TF over GST control).

The values above are taken from article PMC7862700, “An all-to-all approach to the identification of sequence-specific readers for epigenetic DNA modifications on cytosine”.
